Screens (PubChem)
LASV entry inh – qHTS for Inhibitors of binding or entry into cells for Lassa Virus; Lassa virus pseudotype entry inhibition, cell reporter; Potency, µM (series often up to 37.9 µM), for inactives: at the highest dose activity change, negative = inhibition, hits mostly inhibitors; AID 540256, 2011; 300,000 tested, 1.2% active; calls by dose curve; tested in HEK293 cells; also: potency is read from the fitted curve at half-maximal effect; nearly all actives have a fitted effect of over 50% in size
MARV entry inh – qHTS for inhibitors of binding or entry into cells for Marburg Virus | AID 540276, 2011 | Marburg virus pseudotyped entry inhibition, cell reporter | Potency, µM (highest dose often 37.8 µM), for the others: at the top dose activity change, negative = inhibition, usual class: inhibitors | 300,000 tested, 1.8% active; calls by dose curve; tested in HEK293 cells; also: potency is read from the fitted curve at half-maximal effect
FMDV inh – High Throughput Screening for Foot and Mouth Disease Virus Antivirals | Potency, µM (top dose mostly 57.9 µM), for the others: top-dose activity change, negative = inhibition, hits mostly inhibitors | FMDV antiviral cell-based qHTS | 410,000 tested, 1.2% active | AID 1159524, 2015; calls by dose curve; tested in HEK293T cells; also: read-out not given here; potency is read from the fitted curve at half-maximal effect; nearly all actives have a fitted effect of over 45% in size
VACV Venus inh – qHTS for Stage-Specific Inhibitors of Vaccinia Orthopoxvirus: Venus Reporter Primary qHTS; Vaccinia virus Venus reporter expression, fluorescence; Potency, µM (series often up to 36.5 µM), for inactives: at the highest dose activity change, negative = inhibition, usual class: inhibitors; 330,000 tested, 0.46% active; AID 720580, 2013; calls by dose curve; tested in A549 cells; also: potency is read from the fitted curve at half-maximal effect; nearly all actives have a fitted effect of over 30% in size
Vaccinia mCherry – qHTS for Stage-Specific Inhibitors of Vaccinia Orthopoxvirus: mCherry Reporter Primary qHTS; Vaccinia virus mCherry reporter infection, fluorescence; Potency, µM (titrated, usually from 36.5 µM), without a hit: at the top dose activity change, negative = inhibition, usual class: inhibitors; 310,000 tested, 0.63% active; AID 720579, 2013; calls by dose curve; tested in A549 cells; also: potency is read from the fitted curve at half-maximal effect; nearly all actives have a fitted effect of over 35% in size
HCMV inh – qHTS Assay for inhibitors of the human cytomegalovirus (HCMV); 410,000 tested, 4.5% active; activity change, negative = inhibition, % at 57.5 µM; HFF cells, HCMV-luciferase reporter, 72 h; hits give low values; in the data active = activity change below about -60%; inconclusive = no clear call, values can overlap the other calls; inactive = above about -39%
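After 16 h attachment at 37C, HFF cells received test compound and HCMV-luciferase (1 PFU/cell); reporter luminescence read 72 h later, data normalized against buffer-only and known inhibitor Salinomycin.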
* hit, by the source's call; i = inactive; ? = inconclusive; . = no result given; ! = a repeat was not active; [ ] = remark or other dose. An excerpt weighted towards active compounds, which were near 6.5% of everything screened. % is scaled to controls: 0 for no effect and ±100 for the full control effect.

SMILES | LASV entry inh | MARV entry inh | FMDV inh | VACV Venus inh | Vaccinia mCherry | HCMV inh
CCCCc1ccc(NC(=O)CSc2nc(=O)n(CCN(C)C)c3c2CCC3)cc1 | ? | ? | 2.4% | 14.1µM* | 28.2µM* | -37.9
COC(=O)[C@H](Cc1ccccc1)NS(=O)(=O)N[C@@H](Cc1ccccc1)C(=O)OC | . | . | 18.6% | 0.1% | i | -62.2*
O=C(COc1cccc(Cl)c1)Nc1ccc2c(c1)CCC2 | 7.7% | -2.0% | 23.2% | -16.1% | -19.7% | -65.8*
C=CCOC(=O)C(C(C)=O)[C@@H](NC(=O)OC)c1cccs1 (stereo partly specified) | . | -6.4%[14.2 µM] | . | . | . | .
O=C(Nc1cccc(S(=O)(=O)N2CCCC2)c1)c1ccco1 | . | . | -18.7% | . | . | 7.6
Cc1ccccc1Nc1nc(N)nc(CCl)n1 | ? | ? | 10.9% | ? | ? | -100.6*
COc1ccc(NC(=O)C(C)(C)n2cc(NC(=O)c3ccc4ccccc4n3)cn2)cc1 | . | . | . | . | . | 67.1
CCCN(CC)c1ncnc2[nH]ncc12 | 9.1% | ? | -9.4% | -6.5% | -9.4% | -65.2*
CCc1ccc(CNC(=O)CCCn2c(=O)c3cccn3c3cccnc32)cc1 | . | . | -14.3% | . | . | 11.7
COc1cc(/C=C2\SC(=S)N(CCC(=O)Nc3ccccc3)C2=O)cc(OC)c1OC | -11.1% | ? | -28.7% | -2.3% | -0.2% | -18.0
CCOc1ccc(NC(=S)NC23CC4CC(CC(C4)C2)C3)cc1 | . | . | -1.7% | . | . | -20.4
COc1ccc2c(c1O)-c1c(OC)c(OC)cc3c1[C@H](C2)N(C)CC3 | . | . | 0.0% | -11.7% | -20.2% | -62.6*
Cc1ccc(NC(=O)Cn2cnc(C(=O)Nc3ccc(C)c(C)c3)n2)cc1C | . | 3.9% | -9.6% | -0.9% | -0.6% | -0.6
CCCCCC(O)(c1ccccc1)C(CN1CCOCC1)c1ccccc1 (stereo unspecified) | . | . | ? | . | . | -60.3*
Nc1cc(Nc2ccccc2)ccn1 | -0.1% | -25.9%[46.1 µM] | -16.6% | -13.7% | ? | -25.4
C(=C\c1ccccc1)/CN1CCN(C(c2ccccc2)c2ccccc2)CC1 | 14.6µM*! | 20.6µM*! | 0.0% | -25.3% | i | ?
COc1ccc(N2CCN(C(=O)c3[nH]c(C(F)(F)F)nc3-c3ccccc3)CC2)cc1 | . | . | -3.0% | -14.7% | 3.1% | 5.3
Cn1nc(C(=O)OCc2ccc(F)cc2)c2ccccc2c1=O | 9.0% | -24.0%[46.1 µM] | 0.0% | -19.4% | i | -23.4
Cc1cccc(C(=O)NCc2nc(-c3cccc(NC(=O)C4CCCN(C)C4)c3)oc2C)n1 (stereo unspecified) | . | . | -5.6% | 1.1% | -13.3% | .
CC[C@H](C)[C@@H](CN[C@H](C)CNC)NCCC(c1ccccc1)c1ccccc1 | . | . | -25.5% | ? | ? | -97.0*
O=C(NCc1ccccc1)C(c1ccc(Cl)cc1)N(C(=O)c1csnn1)C1CC1 (stereo unspecified) | 11.6%[46.1 µM] | -6.3%[46.1 µM] | 18.3% | -9.4% | -5.7% | -63.0*
COc1cc(NC(=S)N2CCN(S(=O)(=O)c3ccc(F)cc3)CC2)cc(OC)c1 | ? | 20.7% | 5.2% | -5.9% | -13.3% | -24.0
O=C(Nc1ccccc1)Nc1nnc(CSCc2ccccc2Cl)s1 | -4.7% | -2.1% | 0.0% | ? | ? | ?
O=[N+]([O-])c1ccc(-c2cnc(SC(c3ccccc3)c3ccccc3)[nH]2)cc1 | 3.55µM* | ? | ? | ? | ? | ?
Cc1c(C(=O)OCCOc2ccccc2)[nH]c2c1C(=O)CCC2 | 7.94µM* | ? | -62.7% | -24.7% | -15.1% | -78.8*
SMILES | LASV entry inh | MARV entry inh | FMDV inh | VACV Venus inh | Vaccinia mCherry | HCMV inh
C#CCOC(=O)c1ccccc1C(=O)n1nnc2ccccc21 | 0.1% | 14.8% | 22.4µM* | . | . | 39.4
CCc1ccc(NC(=O)CSc2nc3ccccc3c(=O)n2CCCN2CCC(C)CC2)cc1 | ? | ? | ? | ? | ? | -107.6*
CCOC(=O)c1c(CN2CCNCC2)nc2ccc(Cl)cc2c1-c1ccccc1 | -28.6% | ? | -17.2% | ? | 10µM* | 2.1
CC(=O)c1ccc(C(=O)N(Cc2cccnc2)c2nc3c(C)c(C)ccc3s2)cc1 | 12.6µM* | . | -12.0% | -24.2% | -8.2% | 0.0
COc1cccc(CNC(=O)COC(=O)c2ccc(S(C)(=O)=O)c([N+](=O)[O-])c2)c1 | . | . | . | -17.1% | -13.7% | .
COc1cc(CNc2ccc(N3CCCC3)cc2)ccc1OCc1ccccc1 | -27.4% | ? | -27.1% | 1.5% | -13.2% | -1.6
Cc1cc(-c2ccccc2)nc(N2CCN(c3ccccn3)CC2)n1 | 4.61µM* | 9.2µM* | . | 28.7% | -6.3% | -2.5
CCOC(=O)c1c(-c2ccccc2)oc2ccc(O)c(CN3CCCC3)c12 | ? | 23.1µM* | -21.6% | . | . | -62.0*
COc1ccc(C(=O)N/N=C/c2sc3ccccc3c2O)cc1 | ? | ? | 33.7% | ? | ? | .
O=C(O)c1ccc(NCc2ccncc2)cc1 | 25.6% | 8.5% | -13.7% | . | . | -19.1
CCOC(=O)c1c2c(n(C)c1C)C(=O)C(=O)c1ccc(Br)cc1-2 | ? | ? | 8.91µM* | -8.5% | -6.4% | -97.5*
N/C(COc1cc(Cl)cc(Cl)c1)=N\O | 5.5% | ? | -11.3% | -7.3% | -9.0% | -64.9*
CCOC(=O)CC(=O)CSc1nc2c(c(-c3cccs3)c1C#N)CCC2 | . | . | 9.6% | -7.4% | i | -33.5
CCCCN(CC)S(=O)(=O)c1ccc(C(=O)Nc2nnc(-c3cccs3)o2)cc1 | ? | 8.91µM* | -18.1% | ? | -17.0% | .
CCOc1ccc(C2=Nn3c(nnc3-c3ccc(OC)cc3)SC2)cc1 | ? | 5.17µM* | ? | . | . | 22.1
Cc1ccccc1CS(=O)(=O)c1ncc(Cl)c(C(=O)Nc2ccc(F)cc2)n1 | . | . | ? | . | . | -98.1*
CCN(CC)CCN(C(=O)c1ccc(S(=O)(=O)N(C)C2CCCCC2)cc1)c1nc2c(C)cccc2s1 | ? | ? | ? | -8.7% | -16.9% | 23.3
CCOc1ccc(C2C(C(=O)Nc3ccccc3OC)=C(C)Nc3c(C(=O)Nc4cccc(C)c4)cnn32)cc1 (stereo unspecified) | 4.4%[46.1 µM] | . | -21.4% | -16.0% | -0.7% | -15.5
CCOCCc1nn2c(=O)cc(COC(=O)c3ccc(NC(=O)C(C)(C)C)cc3)nc2s1 | 14.2%[46.1 µM] | . | ? | -14.1% | -7.3% | 2.4
